Results reported in PubChem BioAssay AID1159580 (chemical genetic matrix, 2015).
Where “and” joins values, the source holds several entries; their conditions need not be identical. Equal entries are not always repeated. Out of some 5,500 compounds screened, about 2,000 (36%) were called active. Not shown: some 18% with an inconclusive outcome. Cut-off read from the data, not from the text of the source: active = normalized growth mostly below about 0.91 (no sharp cut-off); inconclusive = no clear call, values can overlap the other calls; inactive = mostly above about 0.92. The list shows a part of the results.

Assay: chemical genetic growth profiling, strain panel (AID 1159580);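 note: tested at 20 µM; growth read once vehicle control cultures reached saturation at 30 °C; 1 = growth at the plate median or of vehicle wells; lower values mean less growth of the strain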
Conditions: S. cerevisiae deletion strains, growth OD

Measured: normalized growth

CC(C)(C)NCC(O)COc1cccc2c1C[C@H](O)[C@H](O)C2 (stereo not given in full)
inactive: locus YAL021C, strain ccr4, active compounds read low 0.99 | locus YAL026C, strain drs2, active compounds read low 1.01 | locus YAL030W, strain snc1, active compounds read low 0.995 | locus YBL061C, strain skt5, active compounds read low 1 | locus YBR009C, strain hhf1, active compounds read low 0.999 | locus YBR021W, strain FUR4, active compounds read low 1.03 | locus YBR023C, strain chs3, active compounds read low 1.01 | locus YBR171W, strain sec66, active compounds read low 1.01 | locus YBR229C, strain ROT2, active compounds read low 1.01 | locus YBR231C, strain swc5, active compounds read low 1 | locus YBR279W, strain paf1, active compounds read low 1 | locus YCL011C, strain gbp2, active compounds read low 1 | locus YCL016C, strain dcc1, active compounds read low 1 | locus YCL029C, strain bik1, active compounds read low 0.997 | locus YCL061C, strain MRC1, active compounds read low 1.01 | locus YCL069W, strain vba3, active compounds read low 1 | locus YCR088W, strain abp1, active compounds read low 1 | locus YDL005C, strain med2, active compounds read low 1.01 | locus YDL035C, strain GPR1, active compounds read low 0.983 | locus YDL040C, strain nat1, active compounds read low 0.999 | locus YDL074C, strain BRE1, active compounds read low 1.06 | locus YDL101C, strain DUN1, active compounds read low 0.999 | locus YDL134C, strain PPH21, active compounds read low 1 | locus YDL185W, strain tfp1, active compounds read low 0.96 | locus YDL192W, strain arf1, active compounds read low 0.982 | locus YDR001C, strain nth1, active compounds read low 1.01 | locus YDR069C, strain doa4, active compounds read low 1 | locus YDR101C, strain arx1, active compounds read low 1.05 | locus YDR137W, strain rgp1, active compounds read low 1.01 | locus YDR150W, strain NUM1, active compounds read low 0.992 | locus YDR159W, strain sac3, active compounds read low 1 | locus YDR162C, strain NBP2, active compounds read low 0.964 | locus YDR195W, strain ref2 0.999 | locus YDR297W, strain sur2, active compounds read low 1 | locus YDR318W, strain mcm21, active compounds read low 0.979 | locus YDR334W, strain swr1, active compounds read low 1.02 | locus YDR335W, strain msn5, active compounds read low 1 | locus YDR388W, active compounds read low 0.989 | locus YDR392W, strain spt3, active compounds read low 1.01 | locus YDR502C, strain sam2, active compounds read low 0.99 | locus YEL003W, strain gim4, active compounds read low 1 | locus YEL037C, strain rad23, active compounds read low 1.01 | locus YEL061C, strain CIN8 (second series), active compounds read low 1.01 | locus YEL061C, strain CIN8, active compounds read low 0.999 | locus YER015W, strain faa2, active compounds read low 0.999 | locus YER016W, strain bim1, active compounds read low 1.01 | locus YER110C, active compounds read low 0.976 | locus YER111C, strain swi4, active compounds read low 1 | locus YER155C, strain BEM2 (second series), active compounds read low 0.997 | locus YER155C, strain BEM2, active compounds read low 0.999 | locus YER167W, strain BCK2, active compounds read low 0.996 | locus YFR010W, strain ubp6, active compounds read low 1.02 | locus YGL078C, strain dbp3, active compounds read low 0.989 | locus YGL086W, strain mad1, active compounds read low 1.02 | locus YGL167C, strain pmr1, active compounds read low 1 | locus YGL173C, strain kem1, active compounds read low 1.01 | locus YGL227W, strain vid30, active compounds read low 1.01 | locus YGL240W, strain doc1, active compounds read low 1 | locus YGL248W, strain PDE1, active compounds read low 1.01 | locus YGL253W, strain hxk2, active compounds read low 1.02 | locus YGR135W, strain pre9, active compounds read low 0.951 | locus YGR229C, strain SMI1, active compounds read low 0.989 | locus YGR252W, strain gcn5, active compounds read low 0.986 | locus YHR013C, strain ard1, active compounds read low 1.03 | locus YHR027C, strain rpn1, active compounds read low 1 | locus YHR030C, strain SLT2, active compounds read low 0.992 and 1.02 | locus YHR079C, strain IRE1 (second series), active compounds read low 0.987 | locus YHR079C, strain IRE1, active compounds read low 1.01 | locus YHR094C, strain hxt1, active compounds read low 0.995 | locus YHR129C, strain ARP1, active compounds read low 0.991 | locus YHR142W, strain chs7, active compounds read low 1.01 | locus YHR200W, strain rpn10, active compounds read low 0.987 | locus YIL066C, strain RNR3, active compounds read low 1 | locus YIL073C, strain SPO22, active compounds read low 0.883 | locus YIL125W, strain kgd1, active compounds read low 0.998 | locus YIR030C, strain dcg1, active compounds read low 0.984 | locus YJL092W, strain hpr5, active compounds read low 1.01 | locus YJL095W, strain BCK1 (second series), active compounds read low 1.01 | locus YJL095W, strain BCK1, active compounds read low 1.02 and 1.04 | locus YJL115W, strain asf1, active compounds read low 1.02 | locus YJL129C, strain trk1, active compounds read low 1 | locus YJL134W, strain LCB3, active compounds read low 0.989 | locus YJL154C, strain vps35, active compounds read low 0.995 | locus YJL164C, strain tpk1, active compounds read low 1 | locus YJL166W, strain qcr8, active compounds read low 1 | locus YJL168C, strain set2, active compounds read low 1 | locus YJL187C, strain SWE1 (second series), active compounds read low 1.01 | locus YJL187C, strain SWE1, active compounds read low 1.01 | locus YJR043C, strain POL32, active compounds read low 1 | locus YJR066W, strain TOR1, active compounds read low 1
